# Measurements taken from the supplement of paper PMC8728848.
# The full list was thinned out, with the strongest signals kept by preference.
# Columns and labels:
# Test in all cases: glycan array binding signal (z-score within array); higher = stronger binding
# Conditions in all cases: glycan notation: IUPAC condensed, linker removed
# [1] = molecular target: Fuc(a1-2)Gal(b1-3)GalNAc(b1-4)[Neu5Ac(a2-3)]Gal(b1-4)Glc
# Outline: (§1)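 Arrays were curated from the Consortium for Functional Glycomics database, 3228 in total, and kept only where the protein sequence was available. Binding is expressed as a within-array Z-score. This score was averaged across arrays of the same protein sequence at different concentrations or buffers and across linkers, and negative values can be read as non-binding.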
# Fuc(a1-2)Gal(b1-4)Glc6S = molecular target: Fuc(a1-2)Gal(b1-4)Glc6S
# Outline: as §1
# [2] = molecular target: Fuc(a1-2)[Gal(a1-3)]Gal(b1-4)[Fuc(a1-3)]GlcNAc
# Outline: as §1
# [3] = molecular target: Fuc(a1-2)[GalNAc(a1-3)]Gal(b1-3)GlcNAc
# Outline: as §1
# [4] = molecular target: Fuc(a1-2)[GalNAc(a1-3)]Gal(b1-3)GlcNAc(b1-3)GalNAc
# Outline: as §1
# [5] = molecular target: Fuc(a1-2)[GalNAc(a1-3)]Gal(b1-4)GlcNAc(b1-2)Man(a1-3)[Fuc(a1-2)[GalNAc(a1-3)]Gal(b1-4)GlcNAc(b1-2)Man(a1-6)]Man(b1-4)GlcNAc(b1-4)[Fuc(a1-6)]GlcNAc
# Outline: as §1
# [6] = molecular target: Fuc(a1-3)[Gal(b1-4)]GlcNAc
# Outline: as §1
# [7] = molecular target: Gal(a1-3)Gal(b1-3)GlcNAc(b1-2)Man(a1-3)[Gal(a1-3)Gal(b1-3)GlcNAc(b1-2)Man(a1-6)]Man(b1-4)GlcNAc(b1-4)GlcNAc
# Outline: as §1
# [8] = molecular target: Gal(a1-3)Gal(b1-4)GlcNAc(b1-6)GalNAc
# Outline: as §1
# [9] = molecular target: Gal(b1-3)GlcNAc(b1-3)Gal(b1-4)GlcNAc(b1-2)[Gal(b1-3)GlcNAc(b1-3)Gal(b1-4)GlcNAc(b1-6)]Man(a1-6)[Gal(b1-3)GlcNAc(b1-3)Gal(b1-4)GlcNAc(b1-2)Man(a1-3)]Man(b1-4)GlcNAc(b1-4)[Fuc(a1-6)]GlcNAc
# Outline: as §1
# [10] = molecular target: Gal(b1-3)[Fuc(a1-4)]GlcNAc(b1-6)GalNAc
# Outline: as §1
# [11] = molecular target: Gal(b1-3)[Neu5Ac(b2-6)]GalNAc
# Outline: as §1
# [12] = molecular target: Gal(b1-4)GlcNAc(b1-2)Man(a1-3)[Gal(b1-4)GlcNAc(b1-2)Man(a1-6)]Man(b1-4)GlcNAc(b1-4)GlcNAc
# Outline: as §1
# [13] = molecular target: Gal(b1-4)GlcNAc(b1-3)Gal(b1-4)GlcNAc(b1-2)[Gal(b1-4)GlcNAc(b1-3)Gal(b1-4)GlcNAc(b1-6)]Man(a1-6)[Gal(b1-4)GlcNAc(b1-3)Gal(b1-4)GlcNAc(b1-2)Man(a1-3)]Man(b1-4)GlcNAc(b1-4)[Fuc(a1-6)]GlcNAc
# Outline: as §1
# [14] = molecular target: Gal(b1-4)GlcNAc(b1-3)Gal(b1-4)GlcNAc(b1-3)Gal(b1-4)GlcNAc(b1-2)Man(a1-3)[Gal(b1-4)GlcNAc(b1-3)Gal(b1-4)GlcNAc(b1-3)Gal(b1-4)GlcNAc(b1-2)Man(a1-6)]Man(b1-4)GlcNAc(b1-4)[Fuc(a1-6)]GlcNAc
# Outline: as §1
# [15] = molecular target: Gal(b1-4)GlcNAc(b1-3)Gal(b1-4)GlcNAc(b1-3)Gal(b1-4)GlcNAc(b1-3)Gal(b1-4)GlcNAc(b1-2)[Gal(b1-4)GlcNAc(b1-3)Gal(b1-4)GlcNAc(b1-3)Gal(b1-4)GlcNAc(b1-3)Gal(b1-4)GlcNAc(b1-6)]Man(a1-6)[Gal(b1-4)GlcNAc(b1-3)Gal(b1-4)GlcNAc(b1-3)Gal(b1-4)GlcNAc(b1-3)Gal(b1-4)GlcNAc(b1-2)Man(a1-3)]Man(b1-4)GlcNAc(b1-4)[Fuc(a1-6)]GlcNAc
# Outline: as §1
# Gal3S(b1-3)GlcNAc = molecular target: Gal3S(b1-3)GlcNAc
# Outline: as §1
# Gal3S6S(b1-4)GlcNAc6S = molecular target: Gal3S6S(b1-4)GlcNAc6S
# Outline: as §1
# Gal6S(b1-3)GlcNAc = molecular target: Gal6S(b1-3)GlcNAc
# Outline: as §1
# [16] = molecular target: GlcA3S(b1-3)Gal(b1-4)GlcNAc(b1-3)Gal(b1-4)Glc
# Outline: as §1
# [17] = molecular target: GlcNAc(b1-3)Gal(b1-4)GlcNAc(b1-2)Man(a1-3)[GlcNAc(b1-3)Gal(b1-4)GlcNAc(b1-2)Man(a1-6)]Man(b1-4)GlcNAc(b1-4)[Fuc(a1-6)]GlcNAc
# Outline: as §1
# [18] = molecular target: GlcNAc(b1-3)Gal(b1-4)GlcNAc(b1-3)Gal(b1-4)GlcNAc(b1-2)[GlcNAc(b1-3)Gal(b1-4)GlcNAc(b1-3)Gal(b1-4)GlcNAc(b1-6)]Man(a1-6)[GlcNAc(b1-3)Gal(b1-4)GlcNAc(b1-3)Gal(b1-4)GlcNAc(b1-2)Man(a1-3)]Man(b1-4)GlcNAc(b1-4)[Fuc(a1-6)]GlcNAc
# Outline: as §1
# [19] = molecular target: GlcNAc(b1-3)Gal(b1-4)GlcNAc(b1-3)Gal(b1-4)GlcNAc(b1-3)Gal(b1-4)GlcNAc(b1-2)Man(a1-3)[GlcNAc(b1-3)Gal(b1-4)GlcNAc(b1-3)Gal(b1-4)GlcNAc(b1-3)Gal(b1-4)GlcNAc(b1-2)Man(a1-6)]Man(b1-4)GlcNAc(b1-4)GlcNAc
# Outline: as §1
# GlcNAc(b1-3)GalNAc = molecular target: GlcNAc(b1-3)GalNAc
# Outline: as §1
# [20] = molecular target: Kdn(a2-3)Gal(b1-4)[Fuc(a1-3)]GlcNAc
# Outline: as §1
# [21] = molecular target: Man(a1-2)Man(a1-3)[Man(a1-2)Man(a1-6)]Man(a1-6)[Man(a1-2)Man(a1-2)Man(a1-3)]Man
# Outline: as §1
# [22] = molecular target: Man(a1-3)[Man(a1-6)]Man(a1-6)[Man(a1-2)Man(a1-3)]Man(b1-4)GlcNAc(b1-4)GlcNAc
# Outline: as §1
# [23] = molecular target: Neu5Ac(a2-3)Gal(b1-3)GlcNAc(b1-2)Man(a1-3)[GlcNAc(b1-4)][Neu5Ac(a2-3)Gal(b1-3)GlcNAc(b1-2)Man(a1-6)]Man(b1-4)GlcNAc(b1-4)GlcNAc
# Outline: as §1
# [24] = molecular target: Neu5Ac(a2-3)Gal(b1-3)]Neu5Ac(a2-3)Gal(b1-4)]GlcNAc
# Outline: as §1
# [25] = molecular target: Neu5Ac(a2-3)Gal(b1-4)GlcNAc(b1-2)Man(a1-3)[Neu5Ac(a2-6)Gal(b1-4)GlcNAc(b1-2)Man(a1-6)]Man(b1-4)GlcNAc(b1-4)GlcNAc
# Outline: as §1
binder,measurement,setting,value
CM2 (Cordyceps militaris) (protein) MEIAEQNVGKSCAIVNLIPPKEGSNIWTAKQVTIARNLPPNRGTGRHQIDWSFGPVKVTGYVDTTNWEIGVTVSIMGIDLGTVYGNLRDGVVLNVDLFLAKGQVRFYLKNGNEVWVHLSVEIRFDGKFEGDYKIITV,glycan array binding signal (z-score),[1],0.28
same,glycan array binding signal (z-score),Fuc(a1-2)Gal(b1-4)Glc6S,-0.639
same,glycan array binding signal (z-score),[2],1.81
same,glycan array binding signal (z-score),[3],1.61
same,glycan array binding signal (z-score),[4],1.29
same,glycan array binding signal (z-score),[5],0.394
same,glycan array binding signal (z-score),[6],0.057
same,glycan array binding signal (z-score),[7],-0.635
same,glycan array binding signal (z-score),[8],-0.847
same,glycan array binding signal (z-score),[9],0.677
same,glycan array binding signal (z-score),[10],0.038
same,glycan array binding signal (z-score),[11],0.422
same,glycan array binding signal (z-score),[12],-1.28
same,glycan array binding signal (z-score),[13],2.29
same,glycan array binding signal (z-score),[14],3.05
same,glycan array binding signal (z-score),[15],1.2
same,glycan array binding signal (z-score),Gal3S(b1-3)GlcNAc,0.015
same,glycan array binding signal (z-score),Gal3S6S(b1-4)GlcNAc6S,3.73
same,glycan array binding signal (z-score),Gal6S(b1-3)GlcNAc,-0.595
same,glycan array binding signal (z-score),[16],0.06
same,glycan array binding signal (z-score),[17],2.3
same,glycan array binding signal (z-score),[18],3.55
same,glycan array binding signal (z-score),[19],-0.287
same,glycan array binding signal (z-score),GlcNAc(b1-3)GalNAc,-0.452
same,glycan array binding signal (z-score),[20],0.801
same,glycan array binding signal (z-score),[21],2.53
same,glycan array binding signal (z-score),[22],2.43
same,glycan array binding signal (z-score),[23],1.74
same,glycan array binding signal (z-score),[24],3.98
same,glycan array binding signal (z-score),[25],0.37
